Source: PubChem BioAssay AID1578 (Sanford-Burnham Center for Chemical Genomics, 2009)
Screen size: about 290,000 compounds; about 3,000 (1%) were called active. Many of the other results were omitted from the sample, so actives are more common in it than they were. Values without a mark were called inactive. Cut-off read from the data, not from the text of the source: active = inhibition mostly above about 36% (no sharp cut-off); inactive = mostly below about 34%.

Test: inhibition of NOD1-driven NF-kB reporter – cell-based, luminescence, uHTS, primary screen (AID 1578);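 note: HEK-293T reporter cells stimulated with the NOD1 agonist gamma-tri-DAP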
Conditions: NOD1-driven NF-kB luciferase reporter cells, at 4 µM, active compounds read high

| Structure (SMILES) | inhibition |
| --- | --- |
| C/C(=N\NC(=O)c1c(Br)cnn1C)c1ccc(NC(=O)c2ccc(F)cc2)cc1 | -45.8% |
| O=C(c1noc2c1CCc1ccccc1-2)N1CCc2ccccc2C1 | -25% |
| Cc1sc2ncnc(NC3CCN(Cc4ccccc4)CC3)c2c1C | 42.7% |
| O=[N+]([O-])c1ccc(N2CCN(Cc3cccc([N+](=O)[O-])c3)CC2)cc1 | 11.9% |
| CCCN1C(=O)/C(=C/c2nc3ccccc3c(=O)[nH]2)c2ccccc21 | -6.3% |
| Oc1[nH]c2ccccc2c1N=Nc1cccc(Cl)c1 | -10.3% |
| O=C(NCC1CCCO1)c1cc2c([nH]c3ccccc32)c(-c2cccc(Cl)c2)n1 (configuration not stated) | 73.1% (active) |
| CCN(CC)c1ccc(C(=O)n2cnc3ccccc32)cc1 | 38.7% (active) |
| Cc1cc(C)c(C#N)c(SCC(=O)c2cccs2)n1 | -63.4% |
| CCN(CC)C(=O)Oc1ccc2ccccc2c1Br | -53.4% |
| CCN(CC)c1ccc(/C=N/NC(=O)Nc2ccccc2)cc1 | -54% |
| COCCn1nnnc1C(CC(C)C)N1CCN(c2ccccc2)CC1 (configuration not stated) | -24.8% |
| CSc1ccccc1C(=O)Nc1nc2ccccc2[nH]1 | -46.1% |
| Nn1cnnc1N/N=C/c1cc(Br)cc(Br)c1O | 82.4% (active) |
| COc1cc(/C=C2\COC/C(=C\c3ccc(O)c(OC)c3)C2=O)ccc1O | 0% |
| COc1ccc(OC)c2sc(NC(=O)c3ccc(S(=O)(=O)N(C)C)cc3)nc12 | -12.2% |
| COc1cccc(NC(=O)Cc2ccc3ccccc3c2)c1 | 15.2% |
| COc1cc(OC)cc(C(=O)NC2CC(C)(C)NC(C)(C)C2)c1 | 83% (active) |
| O=C(NCc1ccncc1)C(=O)Nc1nc(C23CC4CC(CC(C4)C2)C3)cs1 | -11.3% |
| N#C/C(=C(/O)COC(=O)c1ccc(C#N)cc1)c1nc2ccccc2s1 | -35.4% |
| Cc1c(C(C)(C)C)s/c(=N/S(=O)(=O)c2ccccc2)n1C | 3% |
| O=C(Nc1ccc(Br)cc1)c1cccc(N2C(=O)C3C4CCC(C4)C3C2=O)c1 (configuration not stated) | 11.1% |
| COc1ccc(N(C(C)C(=O)N/N=C/c2ccc(OC(C)C)cc2)S(C)(=O)=O)cc1 (configuration not stated) | 14.7% |
| Cc1nc2c3cc(Cl)ccc3n(CCN3CCCCC3)c2s1 | -5.1% |
| O=C(Cc1ccc(Br)cc1)NC1CCCc2ccccc21 (configuration not stated) | -30.2% |
| NC(=O)CSc1nnc(CNc2cccc(Cl)c2)n1CCc1ccccc1 | -6.6% |
| Nc1nnc(/C=C/c2ccccc2)s1 | -41.9% |
